Assay outcomes as filed in PubChem.
HT1080 IDH1KD tx: qHTS for induction of synthetic lethality in tumor cells producing 2HG: qHTS for the HT-1080-IDH1KD cell line; HT-1080 IDH1 knockdown viability, ATP luminescence, 48 h; Potency, µM (series often up to 46.1 µM), without a hit: at the highest dose activity, negative = toxicity, hits mostly cytotoxic; hit rate 2% among 360,000;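 also: potency is read from the fitted curve at half-maximal effect; 0% = DMSO wells and -100% = cell-free medium wells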
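Viability of IDH1-knockdown HT-1080 fibrosarcoma cells was assessed by CellTiter-Glo after 48 h at 37 °C with titrated compound; concentration-effect curves were classified by fit quality and response size.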
DT40 TDP1 no CPT: qHTS for Inhibitors of human tyrosyl-DNA phosphodiesterase 1 (TDP1): qHTS in cells in absence of CPT; DT40 Tdp1-/- hTDP1 cells, no CPT, ATP luminescence, 48 h; Potency, µM (top dose mostly 46.2 µM), inactives show at the highest dose activity change, negative = growth inhibition, actives largely listed as inhibitors; hit rate 15% among 420,000; also: potency is read from the fitted curve at half-maximal effect; nearly all actives have a fitted effect of over 55% in size
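Chicken DT40 Tdp1-/- cells complemented with human TDP1, screened without camptothecin (DMSO vehicle only), 400 cells/well. Compounds pin-transferred, cells incubated at 37 °C for at least 48 hr. Growth read as ATP-dependent luminescence (CellTiter-Glo, 30 min at RT).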
DT40 TDP1 CPT: qHTS for Inhibitors of human tyrosyl-DNA phosphodiesterase 1 (TDP1): qHTS in cells in presence of CPT. chicken DT40 Tdp1-/-;hTDP1 cells + 20 nM CPT, ATP luminescence, 48 h. Potency, µM (series often up to 46.2 µM), for the others: at the highest dose activity change, negative = growth inhibition, actives largely listed as inhibitors. hit rate 12% among 420,000; also: potency is read from the fitted curve at half-maximal effect; nearly all actives have a fitted effect of over 55% in size
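Cell growth measured by CellTiter-Glo luminescence after a minimum 48 h, 37 C compound exposure with 20 nM CPT in Tdp1-knockout DT40 cells stably expressing hTDP1, seeded 400/well; qHTS titration format.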
IL1B secr inh: qHTS for Inhibitors of Inflammasome Signaling: IL-1-beta AlphaLISA Primary Screen; THP-1 LPS/ATP IL-1B secretion, AlphaLISA, 16 h; hits give low values; activity change, % at 57.5 µM; hit rate 4.7% among 360,000; AID 743279, 2014; in the data active = activity change below about -50%; inconclusive = mostly about -30% to -49%
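THP-1 cells pretreated 1 hr with compounds (up to 57.5 uM final), then stimulated with LPS (250 ng/mL final) plus ATP (1.25 mM final); secreted IL-1B measured by AlphaLISA after 16 hr, decreased signal indicating inhibition.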
HT1080NT lethal: qHTS for induction of synthetic lethality in tumor cells producing 2HG: qHTS for the HT-1080-NT fibrosarcoma cell line; hit rate 1.6% among 360,000; HT-1080-NT fibrosarcoma viability, CellTiter-Glo ATP luminescence, 48 h; Potency, µM (top dose mostly 46.1 µM), without a hit: top-dose activity, negative = less viability, actives largely listed as cytotoxic;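 also: NT is the 2HG producing partner of a matched IDH1 knockdown line; potency is read from the fitted curve at half-maximal effect; 0% = DMSO-treated cells and -100% = media-only wells without cells; nearly all actives have a fitted effect of over 55% in size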
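750 cells/well, RPMI + 5% FBS; 2 h settle, compound pin-transfer, 48 h at 37 degrees C. CellTiter-Glo 10 min RT, luminescence. Normalized to DMSO and media-only wells.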
ELG1 DNA repair: qHTS screen for small molecules that inhibit ELG1-dependent DNA repair in human embryonic kidney (HEK293T) cells expressing luciferase-tagged ELG1; HEK293T ELG1-luciferase reporter, luminescence, 16 h; DNA damage induced by 5-fluorouridine; hit rate 2.3% among 330,000; Potency, µM (doses to about 46.1 µM), without a hit: at the top dose activity change, negative = inhibition, hits mostly inhibitors; AID 504467, 2011; also: potency is read from the fitted curve at half-maximal effect; nearly all actives have a fitted effect of over 55% in size
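Overnight (16 hr) co-exposure of 2,000 cells/well to 5-fluorouridine and compound at 37 °C preceded detection. Luciferase was quantified via ONE-Glo luminescence; loss of signal denotes inhibition.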
An asterisk follows results filed as active; ? = inconclusive; . = not tested or not shown; [ ] = another dose, or the depositor's remark. A selection: hits, their analogues and other compounds. The true share with any hit is near 19%. Unless noted, calls follow the shape of the dose curve; as a rule, active = well fitted curve in the direction sought with a large enough effect; inconclusive = small, poorly fitted or top-dose-only effect, or another doubt; inactive = no such curve, though single readings can be large; an effect the other way counts as inactive or inconclusive. Unless noted, % is scaled to controls: 0 for no effect and ±100 for the full control effect.

SMILES | HT1080 IDH1KD tx | DT40 TDP1 no CPT | DT40 TDP1 CPT | IL1B secr inh | HT1080NT lethal | ELG1 DNA repair
Cc1cc(C)c2cc(CN(CCO)C(c3nnnn3Cc3ccc(F)cc3)C(C)C)c(=O)[nH]c2c1 (stereo unspecified) | . | . | . | . | . | 5.17µM*
O=C(NNC(=O)c1cccc(O)c1)Nc1ccc([N+](=O)[O-])cc1 | -1.8% | -18.7% | -15.4% | 16.5 | -0.6% | -12.9%
CC(=O)Nc1c(-c2ccccc2)nc2cc(C)ccn12 | 14.7% | 2.4% | 3.0% | 7.5 | 5.1% | ?
COc1ccccc1C(=O)NNC(=S)NC(=O)c1sc2ccccc2c1Cl | ? | 8.2µM* | 14.6µM* | 5.8 | -26.3% | ?
Cc1nc(NC(=O)C2CC3CCCC(C2)C3=O)sc1C (stereo unspecified) | -9.1% | 4.0% | 3.9% | 23.7 | -4.9% | ?
COc1cccc(CNC(=O)C2CCN(c3nnc(-n4c(C)ccc4C)s3)CC2)c1OC | . | -62.7% | ? | . | . | .
OB(O)c1ccc(Cl)s1 | . | -11.6% | -0.4% | . | . | .
COc1ccc(CN2CC(C(N)=O)Oc3ccccc32)cc1F (stereo unspecified) | -4.2% | -1.6% | 0.5% | 1.1 | -4.3% | 2.3%
CCn1c(SCC(=O)Nc2nccs2)nnc1-c1ccc(S(=O)(=O)N2CCCCC2)cc1 | -11.8% | 16.4µM* | ? | -20.6 | -10.0% | 20.6µM*
Cc1cc(=O)oc(C)c1C(=O)NCCCN1CCN(c2ccccc2F)CC1 | ? | -23.0% | -16.5% | 0.0 | -10.5%[9.24 µM] | 6.6%
CCc1ccc(CN(Cc2ccco2)C(=O)COc2ccccc2Cl)cc1 | . | 23.1µM* | ? | . | . | .
Cc1ccc(NC(=O)CN(C)C2CCCCC2)cc1Br | -17.7% | 18.4µM* | ? | -11.6 | -18.5% | -17.5%
COc1ccccc1C(CNC(=O)C(C)Oc1ccc(Br)cc1)N1CCCC1 (stereo unspecified) | -13.9% | ? | -15.7% | -24.2 | -2.4% | 9.3%
Cc1c(C(=O)N(C)c2ccccc2)oc2c1C(O)CC(C)(C)C2 (stereo unspecified) | 15.2% | ? | ? | -6.9 | 13.1% | 2.4%
Cc1ccc(NC(=O)Cn2c(=O)c(C(F)(F)F)nc3ccccc32)c(C)c1 | . | -15.7% | -26.3% | . | . | .
CC(=O)OCC1(C)CN(c2ccccc2)NC1=O (stereo unspecified) | 23.1µM* | ? | 20.6µM* | 23.7 | ? | ?
O=C(Nc1ccc(N2CCOCC2)cc1)c1cn2ccccc2n1 | ? | 10.3µM* | 13µM* | -13.6 | -24.6% | ?
COc1ccccc1-c1cc(NC=O)c2ncc(-c3cccc(C(F)(F)F)c3)n2c1 | -6.3% | 18.4µM* | ? | -7.2 | -9.0% | .
CC(=O)c1ccc(NC(=S)Nc2ccc3cn[nH]c3c2)cc1 | -0.2% | ? | ? | -72.8* | -1.5% | 17.1%
O=S(=O)(c1ccccc1)N1CCC2(CC1)OCCN2S(=O)(=O)c1cccs1 | -6.6% | 20.6µM* | ? | 12.8 | -1.7% | -4.3%
Cc1cnc(-n2ncc(C(=O)NCC(C)(C)N3CCOCC3)c2C)nc1-c1cccs1 | . | -6.7% | 1.1%[9.04 µM] | . | . | .
CC1CCN(S(=O)(=O)c2ccc(NC(=O)CN3C(=O)NC(C)(c4ccccc4)C3=O)cc2)CC1 (stereo unspecified) | -18.5% | ? | ? | ? | -1.0% | -1.0%
Cc1ccc(S(=O)(=O)NN=CC=CC=NNS(=O)(=O)c2ccc(C)cc2)cc1 | 6.0% | ? | ? | -3.9 | 14.0% | .
CC(=O)c1ccc(Nc2ccc3cc(S(=O)(=O)N4CCCC4)ccc3n2)cc1 | . | ? | 20.6µM* | . | . | .
COC(=O)c1cc(C(C)=O)c(C)[nH]c1=O | 17.7% | -17.0% | 2.0% | 13.6 | -1.4% | -5.5%
SMILES | HT1080 IDH1KD tx | DT40 TDP1 no CPT | DT40 TDP1 CPT | IL1B secr inh | HT1080NT lethal | ELG1 DNA repair
COCCn1c(C)cc(C(=O)COC(=O)c2c(C)nn(Cc3ccccc3)c2C)c1C | -2.0% | ? | -22.9% | -16.2 | -15.2% | ?
COc1cccc(-c2nnc(-c3ccco3)o2)c1 | 4.9% | 29.1µM* | ? | 4.9 | 25.7% | ?
COc1ccc(C2CC=C(C(C)=O)CN2S(=O)(=O)c2ccccc2)cc1 (stereo unspecified) | -5.5% | 20.6µM* | ? | -12.7 | 2.8% | .
C/C(=N\NC(=O)Cn1cc([N+](=O)[O-])cn1)c1ccco1 | 12.0% | 10.7% | 10.2% | 8.8 | 5.6% | 20.5%
O=C(NCc1cccnc1)/C(=C\c1ccc(-c2ccc(Cl)c(Cl)c2)o1)S(=O)(=O)c1ccccc1 | ? | 4.61µM* | 4.61µM* | -107.2* | ? | 7.31µM*
CCc1nc2ccc(C(=O)Nc3ccc(C(N)=O)cc3)cn2c1N(CCC(C)C)CCN(C)C | -21.5% | -4.4% | -0.7% | -2.1 | -18.9% | .
COc1ccccc1N1CCN(C2CCN(S(=O)(=O)c3ccc4ccccc4c3)CC2)CC1 | 0.5% | ? | ? | -62.4* | -3.1% | -27.2%
CC(=O)C1=C(c2ccc(Cl)cc2)N(C(C)=O)n2c(nnc2C2CCCCC2)S1 | . | ? | 13µM* | . | . | .
COc1cccc(N2CCN(C(=O)c3ccc(CS(=O)Cc4ccc(C)cc4)o3)CC2)c1 (stereo unspecified) | -2.1% | ? | ? | -0.8 | -4.0% | 14.6µM*
CC(=O)Nc1cccc(-c2ccnc3c2CC(C(=O)Nc2ccc(C(C)C)cc2)O3)c1 (stereo unspecified) | ? | 11.6µM* | 20.6µM* | -51.0* | ? | .
O=C(C(=O)N(Cc1ccccc1)Cc1ccccc1)c1c(-c2ccccc2)[nH]c2ccccc12 | ? | 20.6µM* | 10.3µM* | ? | ? | .
CCOC(=O)C1CCN(S(=O)(=O)c2ccc3c(c2)NC(=O)CS3)CC1 | -7.4% | -1.9% | -8.8% | 23.4 | 0.8% | -17.1%
